Measured values from ChEMBL document CHEMBL3988442, “University of Dundee, Small-Polar-MMV Screening Library” (2021).
The whole screen tested about 48,000 compounds, of which about 13,000 (27%) showed an effect of 50% or more. Some of the results follow.

Test system: Wolbachia pipientis
Assay: Anti-Wolbachia Cell-Based Screen
Assay type: functional
Design: scale not given: in the data most compounds retested in dose-response had high values
Details: 5 µM

SMILES	Percent Effect
O=C(NCC1(Sc2ccccc2)CC1)c1cc[nH]n1	109.2%
Cc1ccccc1-c1cncc(C2CCN(S(=O)(=O)N(C)C)CC2)n1	110.9%
CN(c1ncccc1CNC(=O)c1cscn1)C1CCCCC1	-0.9499%
COC(=O)c1ccc(CN(C(C)C)C(C)C)o1.Cl	-10.72%
O=C(C1CCCO1)N1CCCn2c(nnc2Cn2ccnc2)C1.O=C(O)C(F)(F)F (stereo not drawn)	-15.24%
CS(=O)(=O)Cc1ccc(OCc2ccc(F)cc2)cc1	-17.41%
CC(C)[C@H]1COC(=O)N1Cc1nccn1C(C)C	-0.6769%
Cc1ccc(CN(C)Cc2nc3ccc(F)cc3[nH]2)cn1	92.16%
CCc1nnc2n1CCN(Cc1noc(-c3cccc(C)c3)n1)C2	-12.68%
CC1=C(c2ccc(C)cc2)S(=O)(=O)N=C1N1CCc2ccccc21	130.8%
Cc1ccc(NC2CCN(C(=O)c3cnn(C(C)(C)C)c3)CC2)nn1	89.59%
CN(Cc1ccc(Cl)s1)C(=O)CN(C)C1CCc2ccccc21 (stereo not drawn)	3.858%
N#Cc1ccc(S(=O)(=O)NC(=O)C2CC2)c(C(F)(F)F)c1	6.344%
Cc1ccsc1CN(C)c1cc(N2CCOCC2)ncn1	-30.66%
O=C(c1cccc(S(=O)(=O)NCCc2cscn2)c1)N1CCOCC1	-14.28%
CC(=O)N1CCOC(c2c(C(=O)O)sc3ccccc23)C1 (stereo not drawn)	123%
Cc1cnn(CC2CCCN2Cc2nc3ccccc3n2C)c1 (stereo not drawn)	0.7122%
CNc1cc(C)nc(N2CCC3(CC2)[C@H](O)C[C@@H]3OCCO)n1	4.937%
CN(C)C(=O)C1CCC2(CCN(C(=O)Nc3ccccc3)CC2)O1 (stereo not drawn)	111.7%
Cc1cnn(CCNc2ncnc3c2CCN(CC2CCOC2)CC3)c1 (stereo not drawn)	11.29%
O=C(CN1C(=O)CCC1=O)NCc1cc(C2CC2)n(C2CCCC2)n1	-8.442%
CNC(=O)C1CN(C(=O)COc2ccccc2)Cc2cn(C)nc21 (stereo not drawn)	122.8%
FC(F)(F)c1ccc2nc([C@H]3CCN(C4CCCCC4)C3)[nH]c2c1	3.029%
CC(OCC(F)(F)F)C(=O)NCc1ccc(-n2cncn2)nc1 (stereo not drawn)	6.097%
COC(=O)c1ccc(N2CCN(C(=O)C(C)C)C(C)C2)cc1 (stereo not drawn)	1.031%
O=C(C1CC1)N1CCC[C@]2(C[C@@H](OCc3ccncc3)CO2)C1.O=C(O)C(F)(F)F	6.09%

SMILES	Percent Effect
CCN(CCC(=O)OC)C(=O)c1cccc(Cn2nc(C)cc2C)c1	2.618%
Cc1ccc(S(=O)(=O)Nc2ccc(-n3nnn(C)c3=O)cc2)cc1	8.508%
CCOc1cccc2c1OCC(C(=O)NS(=O)(=O)c1cccs1)=C2	95.96%
CCCNCc1cc2c(C)cc(C)cc2n2c(=O)n(C)nc12	-10.06%
CC(=O)N1CCN(C(=O)CNc2cccc(OC(F)F)c2C)CC1	-4.859%
CS(=O)(=O)N1CCCC(C(=O)Nc2cnn(Cc3ccc(F)cc3)c2)C1 (stereo not drawn)	99.84%
COc1ccc(CN2CC[C@H](NC(C)=O)[C@@H](O)CC2)c(F)c1	118.9%
Cc1cccn2c(NC(C)(C)C)c(C3CCN(C(=O)C4CC4)CC3)nc12	138%
CC(=O)NC1CCN(C(=O)Nc2cccc(SC(F)F)c2)CC1	-5.711%
Clc1cncc(NCc2cccc(OCCN3CCOCC3)c2)n1	2.735%
Cl.c1cnc2c(c1)cc([C@H]1CCCO1)n2CCN1CCCC1	88.22%
CN(C)C(=O)NC1COC2(CCN(Cc3ccc(N(C)C)cc3)CC2)C1 (stereo not drawn)	6.702%
CN(C)c1nc2c(c(=O)[nH]1)CCN(C(=O)C1CCCO1)C2 (stereo not drawn)	4.175%
O=C(NC1CC1)N1CCc2ncnc(-c3ccncc3)c2CC1.O=C(O)C(F)(F)F	-17.44%
O=C(Cc1cccs1)N1CCOCC1c1ccccc1 (stereo not drawn)	-1.023%
Cc1occc1-c1nc(-c2cccc(CN3CCOCC3)c2)no1	0.4297%
Cc1ccccc1SC1CCN(C(=O)C2CNC(=O)N2)CC1 (stereo not drawn)	2.436%
Cc1ocnc1C(=O)N1CC[C@@H](O)[C@@H](O)[C@H](N2CCC(F)(F)CC2)C1	120%
COCCN1C[C@H]2CC[C@@H]1CN(C(=O)CCc1c(C)nn(C)c1C)C2	8.536%
CCOc1cccc2c1OCC(=O)N(c1ccc3c(c1)OCCO3)C2	123.7%
O=C(NCc1cccs1)[C@H]1CC[C@@H]2[C@@H](CCN2c2ncccn2)O1.O=C(O)C(F)(F)F	16.99%
CC(C)CCN1CC2(CCCN(C(=O)c3cscn3)C2)CCC1=O (stereo not drawn)	-17.51%
O=C(CCn1cccn1)NCCOc1cccc(Cl)c1	87.31%
COc1ccc(C2CCCN2C(=O)CCNc2ncccn2)cc1 (stereo not drawn)	1.66%
CCS(=O)(=O)N(C)C1CCN(Cn2ccc(-c3ccc(F)cc3)n2)CC1	1.424%
Cc1cc(C(=O)N2CCn3cnc(COCC4CC4)c3C2)no1	-11.47%

SMILES	Percent Effect
COCC(=O)N1CCCC(C)(c2nncn2C)C1 (stereo not drawn)	100.7%
Cn1nnc2c1CCN(Cc1ccoc1)C2COCc1ccccc1.O=C(O)C(F)(F)F (stereo not drawn)	14.93%
Cn1ccc(C(=O)N2CCN(c3nccs3)CC2)cc1=O	97.2%
CCc1nc(C2CCCN2c2ncc(Br)cn2)no1 (stereo not drawn)	-1.956%
COCc1cnc2n1CCN(C(=O)c1ccc3ccccc3n1)C2C.O=C(O)C(F)(F)F (stereo not drawn)	-39.11%
Cc1cnccc1N1CCCN(C(=O)CCCn2ccnc2C)CC1	-4.474%
O=C1Nc2ccccc2NC12CCN(c1cccc(C(F)(F)F)n1)CC2	-10.36%
CN(C)CCn1c2c(ccc1=O)CC(NC(=O)c1ccsc1)CC2.O=C(O)C(F)(F)F (stereo not drawn)	112.1%
CCc1ncc(C(=O)NC(C)(C)C(=O)OC)s1	-4.518%
CC(=O)N1CCC(Oc2ccc(C#N)cn2)CC1	-7.335%
O=C(Cc1cccc(F)c1)NCCNCC1CNc2ccnn2C1 (stereo not drawn)	0.2613%
Cc1nc(CCN2CCC(Oc3ccccc3F)CC2)c(C)s1	0%
COc1ncnc(N)c1CNCC(C)SC (stereo not drawn)	4.865%
CN(CCc1ncnn1-c1ccccc1Cl)C1CCS(=O)(=O)C1 (stereo not drawn)	107.4%
Cc1cc(CNC(=O)c2cnoc2C)c(C)o1	146.4%
O=C(c1ccsc1)N1CCc2c(COCc3ccncc3)cncc2C1	6.158%
COc1ccc(C)cc1C(C)NS(=O)(=O)c1ccc2c(c1)CCC(=O)N2 (stereo not drawn)	-0.1201%
O=C(O)C(F)(F)F.O=C(O)C(F)(F)F.c1cc(CN2CCc3ncnc(C4CCOC4)c3CC2)ccn1 (stereo not drawn)	0.007603%
O=C(NCCSc1cnn[nH]1)c1c[nH]nc1C1CCCCC1	-9.483%
CCc1c(C)nc2n(c1=O)CC(C(=O)Nc1ccccc1F)CS2 (stereo not drawn)	-0.8379%
Cc1cc(C)n(C2CCN(C(=O)c3cn4ccsc4n3)C2)n1 (stereo not drawn)	-17.41%
Cc1cc(C)n2c(CCCNS(=O)(=O)c3ccccc3)nnc2n1	105.2%
COCCc1noc(CN(C)c2cc(C)ncn2)n1	-9.011%
CCN1CCCC(C)(C(=O)NCCc2nnc(C)[nH]2)C1 (stereo not drawn)	0.7717%
Cc1ccc(C(N)c2cccc(S(C)(=O)=O)c2)cc1 (stereo not drawn)	1.85%
COc1ccc(OC)c(CCNC(=O)NC(C)Cn2ccnc2)c1 (stereo not drawn)	-5.904%

SMILES	Percent Effect
COCCNS(=O)(=O)c1cccc2c1CN(C(=O)c1ccoc1)CC2	-4.296%
CCC(=O)N1CCC(c2nc(N3CCCCC3)ncc2S(C)(=O)=O)CC1	129%
CCN(CC)CC1CCN(Cc2ccn(C)c(=O)c2)CC1	118.1%
Cc1ccc(CN2CC3(CCN(C(=O)C4CC4)CC3)CC2C(=O)O)o1 (stereo not drawn)	-15.03%
O=C(C1CC=CC1)N1Cc2nccn2CC(CN2CCCC2)C1 (stereo not drawn)	16.54%
COCCN(Cc1coc(-c2cccc(Cl)c2)n1)C1CC1	9.963%
Cc1ccc2c(c1)CN(CC(=O)NCCc1ccc(F)cc1)CC(C)O2 (stereo not drawn)	6.694%
CC(=O)c1cccc(OCC(=O)N(CC(C)C)C2CCN(C)CC2)c1	-3.463%
CCCc1cc(C(=O)N2CCCC(n3ccnc3C)C2)[nH]n1 (stereo not drawn)	-7.935%
COc1cc(C(=O)N2CCC3(CC2)Nc2ccccc2NC3=O)ccn1	31.29%
CC(=O)N1CCC2(CC1)CN(C)C(=O)C[C@H]2C(F)(F)F.Cl	-12.08%
CN1C(=O)CCc2cc(NC(=O)C3CC3)ccc21	-10.85%
O=C(Nc1ccccc1F)N1CCN(Cc2noc(C3CC3)n2)CC1	0.2085%
CCSCC(C)NCc1nncn1C1CCCCC1 (stereo not drawn)	-19.08%
CCC[C@H]1CN(C2CCOCC2)C[C@@H]1NC(=O)CCc1cnccn1	-6.675%
CC(C)CC(NCc1cscn1)c1ccccn1 (stereo not drawn)	95.9%
COCCn1cnc2ccc(NC(=O)c3ccccn3)cc2c1=O	106.6%
CCc1nc(-c2cccc(C(=O)O)c2)no1	110.9%
Cc1ccc2nc(C3CCCN3Cc3csc(C)n3)[nH]c2c1 (stereo not drawn)	2.616%
CN(C)CCCNC(=O)c1ccnc(OCc2ccccc2)c1	-11.72%
c1ccc(CCCC2CN(Cc3ncc[nH]3)CCO2)cc1 (stereo not drawn)	98.97%
O=C(c1ccccn1)N1C[C@@H]2CC[C@H](C1)N(C(=O)CCN1CCCC1)C2	-10.03%
CC(C)NC(=O)C(c1ccccc1)N1CCn2c(nnc2C2CC2)C1 (stereo not drawn)	0.9151%
O=C(CCCn1ccnc1)N1CCC2(CC1)[C@H](O)C[C@@H]2OCCO	0.2303%
COc1cc2nc3n(c(=O)c2cc1OC)CCN(C(C)=O)CC3	-0.7868%
